Mtb bLac sens = beta-lactam sensitization of Mtb H37Rv | M. tuberculosis H37Rv growth with meropenem, percent inhibition | hit rate 0.27% among 330,000 | AID 434955 | inhibition, % at 25 µM; call rule not given here;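 further: growth measured after seven days incubation then overnight dye step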
CCHFV vOTU inh = CCHFV vOTU protease inhibition | Pep-AMC fluorescence | inhibition, % at 11.5 µM | hit rate 0.55% among 370,000
Mtb FBA inh = inhibitors of M. tuberculosis fructose-bisphosphate aldolase | hit rate 2.3% among 360,000 | P9WQA3 | AID 588726 | purified M. tuberculosis FBA, fluorescence read-out | inhibition, % at 1 µM; in the data active means inhibition above about 27%
GDH-TPI inh = counter-screen for M. tuberculosis FBA inhibitors: GDH-TPI coupled enzymes; inhibition, % at 4.8 µM; GDH-TPI coupled enzyme counterscreen, NADH absorbance; AID 588335; hit rate 1.2% among 360,000
RecA splice inh = blocks M. tuberculosis RecA intein splicing | hit rate 0.75% among 290,000 | cell-free RecA intein splicing, fluorescence | P9WHJ3 | inhibition, % (test concentration not listed); in the data active means inhibition above about 30%
GFP chromophore = counter-screen GFP chromophore formation inhibition; shares compounds with RecA splice inh; EC50, µM; cell-free GFP chromophore formation, fluorescence; hit rate 83% among 2,100; call rule not given here
Hits are given with their value. This is a sample that favours compounds with a hit; in the whole collection about 4.2% have one here. Unless noted, no stated cut-off is given here; in the data, active means inhibition above about 30%; inactive means the rest.

For COc1cc(C(=O)NC2CCCCN(C(C)C)C2=O)cc(OC)c1OC (stereo not given) the results were CCHFV vOTU inh inactive.
`CC(/C=N/NC(=O)Cc1cc(=O)[nH][nH]1)=C\c1ccccc1` gave Mtb bLac sens inactive, CCHFV vOTU inh inactive, Mtb FBA inh inactive, GDH-TPI inh inactive, RecA splice inh 89 and GFP chromophore 6.7.
`Cn1c(=O)c(/C=C/c2ccccc2)nc2ccccc21` gave Mtb bLac sens inactive, CCHFV vOTU inh inactive, Mtb FBA inh inactive, GDH-TPI inh inactive and RecA splice inh inactive.
COc1ccccc1C(=O)NCCC(=O)N(Cc1ccco1)Cc1cccs1 was read as Mtb bLac sens inactive, CCHFV vOTU inh inactive, Mtb FBA inh inactive, GDH-TPI inh inactive and RecA splice inh inactive.
`Cc1ccc(-c2nn3c(C)nnc3s2)cc1N` gave Mtb bLac sens inactive, CCHFV vOTU inh inactive, Mtb FBA inh inactive, GDH-TPI inh inactive and RecA splice inh inactive.
For Cc1ccc(-n2nnc3c(SCC(=O)NCC4CCCO4)ncnc32)cc1 (stereo not given) the results were Mtb bLac sens inactive, Mtb FBA inh inactive, GDH-TPI inh inactive, RecA splice inh 40 and GFP chromophore inactive.
`CC(=O)Oc1ccc2ccccc2c1C(NC(=O)Cc1ccccc1)c1ccc(Cl)cc1` (stereo not given) gave Mtb bLac sens inactive, CCHFV vOTU inh inactive, Mtb FBA inh inactive, GDH-TPI inh inactive, RecA splice inh 43 and GFP chromophore inactive.
Screening CC(C)(c1ccccc1)c1ccc(OCC2CO2)cc1 (stereo not given) returned Mtb bLac sens inactive, CCHFV vOTU inh inactive, Mtb FBA inh inactive, GDH-TPI inh inactive, RecA splice inh 41 and GFP chromophore inactive.
For CC(C)CC(COCc1ccc(F)cc1)N1CCN(C(=O)c2cccc(C(F)(F)F)c2)CCC1=O (stereo not given) the results were Mtb bLac sens inactive, CCHFV vOTU inh inactive, Mtb FBA inh inactive, GDH-TPI inh inactive and RecA splice inh inactive.
Screening CCc1ccc(-c2cc(C(=O)NCCCn3ccnc3)c3ccccc3n2)s1 returned Mtb bLac sens inactive and RecA splice inh inactive.
`CCOc1ccc(N=Nc2c(N)[nH][nH]c2=O)cc1` gave Mtb bLac sens inactive, CCHFV vOTU inh inactive, Mtb FBA inh inactive, GDH-TPI inh inactive, RecA splice inh 54 and GFP chromophore 18.
Screening CN1C(=O)c2cc(NC(=O)Nc3ccccc3)ccc2OC[C@H]2O[C@@H](CC(=O)Nc3cc(F)ccc3F)CC[C@@H]21 returned CCHFV vOTU inh inactive.
For NC1=NC(=Nc2cccc(S(N)(=O)=O)c2)c2ccccc21 the results were Mtb bLac sens inactive, CCHFV vOTU inh inactive, Mtb FBA inh inactive, GDH-TPI inh inactive and RecA splice inh inactive.
For CCOc1ccc(CN2CCN(Cc3cnc(-c4ccccc4)s3)CC2CCO)cc1 (stereo not given) the results were Mtb bLac sens inactive, CCHFV vOTU inh inactive, Mtb FBA inh inactive, GDH-TPI inh inactive and RecA splice inh inactive.
`COc1ccccc1-n1c(SC)nc2c(sc(=S)n2-c2ccccc2)c1=O` gave CCHFV vOTU inh inactive, Mtb FBA inh inactive, GDH-TPI inh inactive and RecA splice inh inactive.
Screening Cc1ccccc1NC(=O)N(C)[C@H]1C[C@H]2c3[nH]c4c(-c5ccc6c(c5)OCO6)cccc4c3CCN2C(=O)[C@H]1[C@H](C)O returned CCHFV vOTU inh inactive.
For COc1ccccc1/C=C/C1(C(=O)NC2CCCC2)CC(=O)N1c1ccc(F)cc1 (stereo not given) the results were Mtb bLac sens inactive, CCHFV vOTU inh inactive, Mtb FBA inh inactive, GDH-TPI inh inactive, RecA splice inh 57 and GFP chromophore 22.
Cc1cc2nc(CO)[nH]c2cc1C was read as Mtb bLac sens inactive, CCHFV vOTU inh inactive, Mtb FBA inh inactive, GDH-TPI inh inactive and RecA splice inh inactive.
`COc1ccccc1/C=C/c1onc(C)c1S(=O)(=O)N1CCC(C(=O)NC2CCCCCC2)CC1` gave Mtb bLac sens inactive, CCHFV vOTU inh inactive, Mtb FBA inh inactive, GDH-TPI inh inactive and RecA splice inh inactive.
COc1ccc(C(=O)Nc2ccncc2)cc1[N+](=O)[O-] was read as Mtb bLac sens inactive, CCHFV vOTU inh inactive, Mtb FBA inh inactive, GDH-TPI inh inactive, RecA splice inh 39 and GFP chromophore inactive.
`Cc1cccc(S(=O)(=O)C(C#N)c2nc3ccccc3nc2N2CCCC2)c1` (stereo not given) gave Mtb bLac sens inactive, CCHFV vOTU inh inactive, Mtb FBA inh 74, GDH-TPI inh inactive, RecA splice inh 45 and GFP chromophore inactive.
For CCCCCN(C(=O)CCc1cn(CCCCC)c2ccccc12)c1ccc(Oc2cccnc2)cc1 the results were CCHFV vOTU inh inactive.
`COc1cc(N=Nc2cccc(S(N)(=O)=O)c2)c2ccccc2c1N` gave Mtb bLac sens inactive, CCHFV vOTU inh inactive, Mtb FBA inh inactive, GDH-TPI inh inactive, RecA splice inh 45 and GFP chromophore 33.
`CCOc1ccc(NC(=S)Nc2cccc3cnccc23)cc1` gave Mtb bLac sens inactive, CCHFV vOTU inh inactive, Mtb FBA inh inactive, GDH-TPI inh inactive and RecA splice inh inactive.
`Cc1cc(-c2[nH]nc3c2C(c2ccsc2)C(C#N)=C(N)O3)c(C)s1` (stereo not given) gave Mtb bLac sens inactive, CCHFV vOTU inh inactive, Mtb FBA inh inactive, GDH-TPI inh inactive, RecA splice inh 86 and GFP chromophore 6.6.
Screening CC(C)CC1C(C#N)=C(N)Oc2n[nH]c(-c3cccs3)c21 (stereo not given) returned Mtb bLac sens inactive, CCHFV vOTU inh inactive, Mtb FBA inh inactive, GDH-TPI inh inactive, RecA splice inh 86 and GFP chromophore inactive.
For Cc1[nH]nc2c1C(c1cn[nH]c1-c1ccc(F)cc1)C(C#N)=C(N)O2 (stereo not given) the results were Mtb bLac sens inactive, CCHFV vOTU inh inactive, Mtb FBA inh inactive, GDH-TPI inh inactive, RecA splice inh 65 and GFP chromophore 18.
For CCC(CC)C(=O)NCc1ccc2c(c1)cc(C)n2C the results were Mtb bLac sens inactive, CCHFV vOTU inh inactive, Mtb FBA inh inactive, GDH-TPI inh inactive, RecA splice inh 31 and GFP chromophore inactive.
Screening CCCC[C@H]1C2CC(OC(=O)Nc3ccccc3OC)C(C2)[C@H]2CCCCN21 (stereo not given in full) returned CCHFV vOTU inh inactive.
`Cc1ccc(-c2noc(-c3ccccc3C(=O)N3CCOCC3)n2)cc1` gave Mtb bLac sens inactive, CCHFV vOTU inh inactive, Mtb FBA inh inactive, GDH-TPI inh inactive, RecA splice inh inactive and GFP chromophore inactive.
`CCN(C(=O)Cn1nnc(-c2ccncc2)n1)c1ccccc1` gave CCHFV vOTU inh inactive.
`COc1ccc(Nc2cnn(-c3nc4ccccc4s3)c(=O)c2Cl)cc1` gave Mtb bLac sens inactive, CCHFV vOTU inh inactive, Mtb FBA inh inactive, GDH-TPI inh inactive, RecA splice inh 47 and GFP chromophore 6.7.
For CCOC(=O)CC[C@@]1(C(=O)OCC)C[C@@H](CC(=O)N2CCSCC2)C(=O)N2CCCC=C21 the results were CCHFV vOTU inh inactive.
For COc1ccccc1/C=N/NC(=O)c1cccc(NC(=O)c2ccccc2Cl)c1 the results were Mtb bLac sens inactive, CCHFV vOTU inh inactive, Mtb FBA inh inactive, GDH-TPI inh inactive and RecA splice inh inactive.
Screening O=C(CCl)NN=C(c1ccccc1)c1ccccc1 returned Mtb bLac sens inactive, CCHFV vOTU inh inactive, Mtb FBA inh inactive, GDH-TPI inh inactive, RecA splice inh 59 and GFP chromophore 26.
`COCc1[nH]nc2c1C(c1ccsc1)C(C#N)=C(N)O2` (stereo not given) gave Mtb bLac sens inactive, CCHFV vOTU inh inactive, Mtb FBA inh inactive, GDH-TPI inh inactive, RecA splice inh 64 and GFP chromophore 35.
